The values below come from PubChem BioAssay (Tox21).

The nature of experiment [1]: qHTS assay for small molecules that induce genotoxicity in human embryonic kidney cells expressing luciferase-tagged ATAD5 - cell viability (AID 651634; calls by dose curve; note: nearly all actives have a fitted effect of over 25% in size; note: potency is the fitted concentration of half-maximal effect). In a few lines: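 Cytotoxicity counterscreen in HEK293T cells bearing an ATAD5-luciferase reporter: live-cell protease activity measured by CellTiter-Fluor fluorescence after 15.5 hr compound exposure.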
For orientation: qHTS replaces the single test concentration by a dilution series.

Experiment [2] can be described thus: qHTS assay for small molecule disruptors of the mitochondrial membrane potential - cell viability (AID 720634; calls by dose curve;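 note: human HepG2 liver cancer cells; series mostly up to about 83 µM; nearly all actives have a fitted effect of over 20% in size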). Summed up: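 After overnight attachment at 37 C, HepG2 cells received compound or DMSO vehicle for 1 hr. Viability is then taken from ATP-driven luminescence following a 30 min room-temperature CellTiter-Glo step.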
Experiment [3] in a line: qHTS assay for small molecule disruptors of the mitochondrial membrane potential (AID 720635). Note: potency is the fitted concentration of half-maximal effect. Summed up:
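HepG2 cells exposed to compound 1 hr at 37C, then Mito-MPS dye 30 min. Ratio read of aggregate (540/590 nm) versus monomer (490/535 nm) fluorescence.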

The nature of experiment [4]: qHTS assay to test for compound auto fluorescence at 590 nm (red) in HepG2 cells (AID 720674). In a few lines:
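Fluorescence at 590 nm emission following 540 nm excitation was recorded from HepG2 wells one hour after compound transfer, with DMSO-only wells as vehicle and Rose Bengal sodium equivalency as the scale.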

The nature of experiment [5]: qHTS assay to test for compound auto fluorescence at 535 nm (green) in HepG2 cells (AID 720675).
Experiment [6] is described as follows: qHTS assay to test for compound auto fluorescence at 460 nm (blue) in HEK293 cells (AID 720678). Summed up: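 HEK293, 2,000 cells/well, 10% dialyzed FBS; attach 4-5 hr 37C; pin compound or DMSO; o/n 37C/5% CO2; fluorescence 405/460 nm; triamterene-equivalent units.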
Experiment [7] is described as follows: qHTS assay to test for compound auto fluorescence at 590 nm (red) in HEK293 cells (AID 720679). In a few lines: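 Intensity at 540nm excitation and 590nm emission is reported as Rose Bengal sodium-equivalent autofluorescence. Measurements followed overnight exposure (37C, 5% CO2) of HEK293 cells, 2,000 per well, to 23 nL compound.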
Experiment [8] is described as follows: qHTS assay for small molecules that induce genotoxicity in human embryonic kidney cells expressing luciferase-tagged ATAD5 (AID 651632). Note: nearly all actives have a fitted effect of over 15% in size. In a few lines: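 Increased luciferase signal from ATAD5-tagged reporter cells indicates DNA-damage-driven ATAD5 induction. HEK293T cells are treated for 16 hr at 37C before detection with Amplite.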
The nature of experiment [9]: qHTS assay for small molecule agonists of the p53 signaling pathway - cell viability (AID 651633; calls by dose curve;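 note: p53RE-bla HCT reporter cells with a stable beta-lactamase p53 reporter; series mostly up to about 83 µM; nearly all actives have a fitted effect of over 30% in size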). Summed up: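 p53RE-bla cells were treated with compound for 16 hours at 37 C. Cytotoxicity was then measured as CellTiter-Glo luminescence after 30 min at room temperature.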

The structures appear in SMILES notation. Several values for one entry are separate records, joined by “and”; a condition that tells them apart may be missing. Equal entries are not always repeated. Inconclusive results are not listed. Activity calls are given as the source filed them. Unless noted, calls come from the whole dose curve; as a rule, active = well fitted curve in the direction sought with a large enough effect in the repeat runs; inconclusive = weak or mixed curves; inactive = no such curve, though single readings can be large; an effect the other way counts as inactive or inconclusive.

Take `O=S(=O)(O)c1ccccc1`: the Potency entry in experiment [1], in experiment [2] and in experiment [3] was “inactive” each time. Besides, the call in experiment [4], in experiment [5], in experiment [6] and in experiment [7] was inactive.

Consider `O=C1C(c2[nH]c3ccccc3c2O)=Nc2ccccc21`, for which the result in [8], in [4], in [5] and in experiment [7] was inactive. In addition, the Potency result in experiment [1] and in experiment [2] was “inactive” in each case. Further, the Potency in experiment [3] was 4.22 µM (active).

Turning to `COCCCN`, the result in [8], in [4], in experiment [5] and in experiment [7] was inactive. Also, the Potency result in experiment [1], in experiment [2] and in [3] was “inactive” throughout.

`C=CCCCCCCCCC(=O)O`: the outcome in [9], in [4], in experiment [5], in experiment [6] and in experiment [7] was inactive. For the same molecule, the Potency result in [1] and in [2] was “inactive” throughout.

With `O=[N+]([O-])c1ccc2nc[nH]c2c1`, the Potency result in experiment [1] and in [2] was “inactive” in each case. Also, the Potency in experiment [3] is 27.3 µM (active). Also, the outcome in experiment [4], in [5] and in experiment [6] was inactive.

Regarding `C[C@]12CCC(=O)C=C1CC[C@@H]1[C@@H]2[C@@H](O)C[C@@]2(C)[C@H]1CC[C@]2(O)C(=O)CO`, the molecule was classed as inactive in [8], in [4], in experiment [5] and in [7]. In addition, the Potency result in experiment [1] was “inactive”.

In the case of `NCCCCCCN`, the result in [9], in experiment [4], in experiment [5] and in experiment [7] was inactive. The Potency result in experiment [1], in experiment [2] and in [3] was “inactive” in each case.

Take `C=C(C)[C@H]1CC=C(C)C(=O)C1`: the Potency result in [1] and in [2] was “inactive” in each case. For the same molecule, the result in experiment [4], in experiment [5] and in [7] was inactive.

In the case of `CCCCCCCCCCCCCCCCO`, the Potency result in [1], in experiment [2] and in experiment [3] was “inactive” each time. Further, the molecule was classed as inactive in experiment [4], in experiment [5], in experiment [6] and in experiment [7].

In the case of `O=c1[nH]cnc2[nH]ncc12`, the result in [9], in experiment [4], in experiment [5], in [6] and in [7] was inactive. The Potency entry in experiment [1], in experiment [2] and in experiment [3] was “inactive” in each case.

As to `CC(C)(Oc1ccc(CCNC(=O)c2ccc(Cl)cc2)cc1)C(=O)O`, the Potency entry in [1], in experiment [2] and in experiment [3] was “inactive” each time. Besides, the molecule was called inactive in experiment [4] and in experiment [5].

As for `O=S(=O)(O)c1ccc(N=Nc2c(O)ccc3cc(S(=O)(=O)O)ccc23)cc1`, the molecule was classed as inactive in [8], in experiment [4], in [5], in [6] and in [7]. For the same molecule, the Potency in [1] is 30.8 µM (active) and 30.6 µM (active). Further, the Potency entry in experiment [2] is “inactive”.

Consider `CC(C)=CCl`, for which the result in experiment [8], in experiment [4], in experiment [5], in [6] and in experiment [7] was inactive. Moreover, the Potency entry in [1] and in [2] was “inactive” throughout.

Consider `CC(C)(C)c1cc(Cc2cc(C(C)(C)C)c(O)c(C(C)(C)C)c2)cc(C(C)(C)C)c1O`, for which the Potency result in experiment [1], in [2] and in experiment [3] was “inactive” in each case. The molecule was classed as inactive in experiment [4], in [5] and in [7].

For `CC(C)c1cccc(C(C)C)c1`, the molecule was classed as inactive in experiment [8], in experiment [4], in experiment [5], in [6] and in [7]. Moreover, the Potency entry in experiment [1] and in experiment [2] was “inactive” each time.

In the case of `CC1(C)S[C@@H]2[C@H](NC(=O)COc3ccccc3)C(=O)N2[C@H]1C(=O)O`, the outcome in [9], in experiment [4], in [5] and in [6] was inactive. Also, the Potency result in experiment [1], in [2] and in experiment [3] was “inactive” in each case.

In the case of `CC(C)OP(=O)(CP(=O)(OC(C)C)OC(C)C)OC(C)C`, the Potency result in experiment [1] and in experiment [2] was “inactive” throughout. Besides, the result in [4], in experiment [5] and in [6] was inactive.

Take `CC1(C)OC[C@@H]2O[C@@]3(C(=O)O)OC(C)(C)O[C@H]3[C@@H]2O1`: the molecule was called inactive in experiment [9], in experiment [4] and in experiment [5]. Moreover, the Potency result in experiment [1], in [2] and in experiment [3] was “inactive” throughout.

On to `O=C1c2ccccc2CCc2ccccc21`, for which the call in experiment [8], in [4], in experiment [5] and in experiment [7] was inactive. In addition, the Potency result in experiment [1] and in [2] was “inactive” in each case. Besides, the Potency in experiment [3] was 31.3 µM (active).

With `C[C@]12CC[C@@H]3c4ccc(O)cc4CC[C@H]3[C@@H]1C[C@@H](O)[C@@H]2O`, the Potency entry in experiment [2] and in experiment [3] was “inactive” each time. In addition, the outcome in experiment [4], in experiment [5] and in experiment [6] was inactive.

In the case of `c1ccc(Oc2ccccc2)cc1`, the molecule was called inactive in experiment [9], in experiment [4], in experiment [5], in [6] and in experiment [7]. Besides, the Potency result in experiment [1], in [2] and in experiment [3] was “inactive” in each case.

For the molecule `NCCNCCN`, the molecule was classed as inactive in experiment [9], in experiment [4], in experiment [5] and in experiment [7]. Besides, the Potency result in experiment [1] is “inactive”.

Consider `CCCCCCCO`, for which the call in experiment [9], in experiment [4], in [5] and in experiment [7] was inactive. Also, the Potency result in [1], in experiment [2] and in experiment [3] was “inactive” each time.

With `CC(=O)OCc1ccccc1`, the Potency result in experiment [1], in [2] and in [3] was “inactive” throughout. The molecule was classed as inactive in experiment [4], in experiment [5] and in experiment [6].

Take `CCOCCOCCOCCO`: the result in experiment [8], in experiment [4], in experiment [5], in experiment [6] and in [7] was inactive. In addition, the Potency result in experiment [1], in experiment [2] and in experiment [3] was “inactive” throughout.

Regarding `N[C@H](Cc1c[nH]c2ccccc12)C(=O)O`, the molecule was called inactive in experiment [9], in experiment [4], in experiment [5] and in [7]. Besides, the Potency result in experiment [1], in [2] and in [3] was “inactive” throughout.

Regarding `C=C(C)CNCC`, the outcome in experiment [9], in experiment [4], in experiment [5], in experiment [6] and in [7] was inactive. In [1], the Potency entry was “inactive”.

Take `CCO[Si](CCC#N)(OCC)OCC`: the Potency result in [1], in experiment [2] and in experiment [3] was “inactive” in each case. Also, the molecule was called inactive in experiment [4] and in experiment [5].

As to `CNC(=O)Oc1ccc2c(c1)[C@]1(C)CCN(C)[C@@H]1N2C`, the outcome in experiment [9], in experiment [4], in [5] and in [7] was inactive. Besides, the Potency entry in [1] and in experiment [2] was “inactive” each time.

For `COc1ccc(CCC(C)=O)cc1`, the call in [9], in [4], in experiment [5], in [6] and in experiment [7] was inactive. The Potency result in experiment [1] and in [2] was “inactive” each time.

For the molecule `C=CC(C)CCCC(C)(C)O` (centres undefined), the result in experiment [9], in experiment [4], in [5] and in [7] was inactive. Besides, the Potency result in [1] and in experiment [2] was “inactive” in each case.

In the case of `NC(=S)NNC(N)=S`, the molecule was called inactive in experiment [8], in experiment [4], in experiment [5], in [6] and in [7]. Further, the Potency entry in experiment [1], in experiment [2] and in [3] was “inactive” each time.

For the molecule `Nc1nc(N)nc(-c2ccccc2)n1`, the outcome in experiment [9], in experiment [4], in [5] and in experiment [6] was inactive. Besides, the Potency entry in [1], in experiment [2] and in experiment [3] was “inactive” in each case.
